Bioassay records as filed in PubChem BioAssay.
Marburg entry inh – qHTS for inhibitors of binding or entry into cells for Marburg Virus | Potency, µM (top dose mostly 37.8 µM), for the others: at the top dose activity change, negative = inhibition, usual class: inhibitors | actives 1.8% (n = 300,000) | AID 540276, 2011 | Marburg virus pseudotyped entry inhibition, cell reporter; calls by dose curve; tested in HEK293 cells; also: potency is read from the fitted curve at half-maximal effect
Lassa entry inh – qHTS for Inhibitors of binding or entry into cells for Lassa Virus; actives 1.2% (n = 300,000); Lassa virus pseudotype entry inhibition, cell reporter; Potency, µM (top dose mostly 37.9 µM), for the others: top-dose activity change, negative = inhibition, usual class: inhibitors; AID 540256, 2011; calls by dose curve; tested in HEK293 cells; also: potency is read from the fitted curve at half-maximal effect; nearly all actives have a fitted effect of over 50% in size
HCMV inh – qHTS Assay for inhibitors of the human cytomegalovirus (HCMV); actives 4.5% (n = 410,000); HFF cells, HCMV-luciferase reporter, 72 h; active compounds read low; AID 1259415, 2018; activity change, negative = inhibition, % at 57.5 µM; in the data active = activity change below about -60%; inconclusive = no clear call, values can overlap the other calls; inactive = above about -39%
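Screen run at 2 compound doses on HFFs infected with reporter HCMV, MOI 1 PFU/cell. Luciferase activity from cell lysates at 72 h post infection gave inhibition relative to buffer-only and Salinomycin wells.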
VACV mCherry inh – qHTS for Stage-Specific Inhibitors of Vaccinia Orthopoxvirus: mCherry Reporter Primary qHTS; AID 720579, 2013; actives 0.63% (n = 310,000); Potency, µM (titrated, usually from 36.5 µM), inactives show at the highest dose activity change, negative = inhibition, actives largely listed as inhibitors; Vaccinia virus mCherry reporter infection, fluorescence; calls by dose curve; tested in A549 cells; also: potency is read from the fitted curve at half-maximal effect; nearly all actives have a fitted effect of over 35% in size
HCV inh – qHTS Assay for Inhibitors of Hepatitis C Virus (HCV); Potency, µM (top dose mostly 41.8 µM), without a hit: top-dose activity change, negative = inhibition, usual class: inhibitors; actives 3.4% (n = 340,000); AID 651820, 2012; Huh7.5.1 HCVcc-Cre infection, luciferase reporter, 44 h; active = well fitted inhibition curve with a large enough effect; inconclusive = small, poorly fitted or top-dose-only effect, or another doubt; inactive = no such curve, though single readings can be large or run the other way; also: potency is read from the fitted curve at half-maximal effect
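Whole-lifecycle infectious HCVcc-Cre system; cells 1,000/well, compound then virus (~0.5 moi) added 4 h after plating, 44 h culture. Luciferase read 15 sec following 15 min substrate incubation, room temp.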
Vaccinia Venus – qHTS for Stage-Specific Inhibitors of Vaccinia Orthopoxvirus: Venus Reporter Primary qHTS | Vaccinia virus Venus reporter expression, fluorescence | Potency, µM (top dose mostly 36.5 µM), inactives show at the top dose activity change, negative = inhibition, most hits filed as inhibitors | actives 0.46% (n = 330,000) | AID 720580, 2013; calls by dose curve; tested in A549 cells; also: potency is read from the fitted curve at half-maximal effect; nearly all actives have a fitted effect of over 30% in size
The depositor's hits bear a star; [ ] = dose if it differs, or a comment. Only some compounds are listed: those with a hit (about 7.8% of all), similar ones and a draw of the others. % is scaled to controls: 0 for no effect and ±100 for the full control effect.

How did CCC1CCCCN1S(=O)(=O)c1cc(C(=O)Nc2ccc(C)c(F)c2)ccc1F (centres undefined) do in these assays?
Lassa entry inh: inconclusive; HCMV inh: -91*; VACV mCherry inh: inconclusive; Vaccinia Venus: inconclusive

Results for CC(=O)Nc1cccc(-c2nnc(SCC(=O)c3cc([N+](=O)[O-])ccc3Br)o2)c1 ?
Marburg entry inh: inconclusive; Lassa entry inh: 0%[46.1 µM]; HCMV inh: -13; VACV mCherry inh: inactive; Vaccinia Venus: -11%

What do the screens show for `O=S(=O)(c1ccc2c(c1)OCCO2)N1CCN(c2nc(-c3cccs3)nc3ccccc23)CC1`?
VACV mCherry inh: -1%; Vaccinia Venus: -10%

Results for Cc1ccccc1C1=NC(C)(CC(=O)NCCOc2ccccc2)ON1C (centres undefined) ?
HCMV inh: -8

What do the screens show for `CCOc1ccc(C(=O)Nc2ccc(S(=O)(=O)N3CCCCC3c3cccnc3)cc2)cc1` (centres undefined)?
Lassa entry inh: inconclusive; HCMV inh: -89*; VACV mCherry inh: -24%; Vaccinia Venus: inconclusive

Results for Cc1cccc(NC(=O)C2CCN(S(=O)(=O)c3c(C)c(C)cc(C)c3C)CC2)n1 ?
Marburg entry inh: inconclusive; Lassa entry inh: inconclusive; HCMV inh: -39; VACV mCherry inh: -16%; HCV inh: inconclusive; Vaccinia Venus: -26%

How did CC(SCc1ccccc1)C(=O)N/N=C/c1ccc(OCC(=O)NCc2ccco2)cc1 (centres undefined) do in these assays?
Marburg entry inh: inconclusive; Lassa entry inh: inconclusive; HCMV inh: -28; VACV mCherry inh: -23%; HCV inh: 11µM*; Vaccinia Venus: inconclusive

Results for CC(C)(C)c1ccc(/C=N/Nc2cccc(C(=O)O)c2)cc1 ?
HCMV inh: 160; HCV inh: 14%

What do the screens show for `Cc1ccn2c(Nc3ccccc3C)c(-c3ccncc3)nc2c1`?
Marburg entry inh: 3%[46.1 µM]; Lassa entry inh: 18%[46.1 µM]; HCMV inh: -67*; VACV mCherry inh: inconclusive; HCV inh: -24%; Vaccinia Venus: -24%

What do the screens show for `CCN(CC)C(=O)C1CCCc2c1[nH]c1ccc(Cl)cc21` (centres undefined)?
HCMV inh: 1; VACV mCherry inh: 9%; HCV inh: inconclusive; Vaccinia Venus: 5%

How did Cc1ccc(-c2nnn(CC(=O)N(CC(=O)NC3CCCC3)c3cnc4ccccc4c3)n2)o1 do in these assays?
Marburg entry inh: -4%; Lassa entry inh: -6%; HCMV inh: -103*; VACV mCherry inh: -15%; HCV inh: 1%; Vaccinia Venus: -12%

Results for COc1cccc2c1C(=O)C=C(C)C2=O ?
Marburg entry inh: 11µM*; Lassa entry inh: 11µM*; HCMV inh: -33; VACV mCherry inh: 9%; HCV inh: inconclusive; Vaccinia Venus: 316%

Results for O=C(CSc1nc2ccsc2c(=O)n1Cc1ccccc1F)NCc1ccccc1Cl ?
Lassa entry inh: -2%[46.1 µM]; HCMV inh: -91*; VACV mCherry inh: 2%; Vaccinia Venus: -5%

Results for O=C(CSc1nnc(NC(=O)C2CC2)s1)Nc1ccccc1C(F)(F)F ?
Marburg entry inh: inconclusive; Lassa entry inh: -2%; HCMV inh: 3; VACV mCherry inh: 15%; HCV inh: -13%; Vaccinia Venus: 2%

How did CCc1c(C)c2ccc3c(c2oc1=O)CN(Cc1ccccc1)CO3 do in these assays?
Lassa entry inh: 22%[46.1 µM]; HCMV inh: -25; VACV mCherry inh: -8%; Vaccinia Venus: -10%

Results for C=C(C)CCN1C(=O)NC(c2ccccc2)C(C(C)=O)=C1C (centres undefined) ?
Marburg entry inh: 7%[14.2 µM]; Lassa entry inh: inconclusive

Results for COc1ccc(NC(=O)CSC2=Nc3ccccc3C3=NC(Cc4ccccc4)C(=O)N23)cc1 (centres undefined) ?
Lassa entry inh: -4%[46.1 µM]; HCMV inh: -9; VACV mCherry inh: -14%; Vaccinia Venus: -8%

What do the screens show for `O=C(Nc1cccc(-c2nc3ncccc3o2)c1)c1sc2cc(Cl)ccc2c1Cl`?
Marburg entry inh: inconclusive; Lassa entry inh: -16%; HCMV inh: 20; VACV mCherry inh: inactive; HCV inh: 8.9µM*; Vaccinia Venus: -7%

Results for O=C1[C@H](Cc2ccccc2)NC/C=C\C[C@H](c2ccco2)N1Cc1ccccc1 ?
VACV mCherry inh: 0%; Vaccinia Venus: -15%

How did Nc1ncnc2oc(-c3ccco3)c(-c3ccco3)c12 do in these assays?
Marburg entry inh: inconclusive; Lassa entry inh: -14%; HCMV inh: -39; VACV mCherry inh: -23%; HCV inh: 11µM*; Vaccinia Venus: -20%

What do the screens show for `N#CC(C(=O)C1=C(Cl)CCCC1)=C1SCCCS1`?
Marburg entry inh: 3%

Results for NC(Cc1ccc(C(F)(F)F)cc1)c1csc(NC(=O)Nc2ccccc2Oc2ccccc2)n1 (centres undefined) ?
HCMV inh: -102*; VACV mCherry inh: -19%; Vaccinia Venus: inconclusive

What do the screens show for `COc1cc2c(cc1OC)/C(=C/c1ccc(N(C)C)cc1)C=C2`?
VACV mCherry inh: -7%; Vaccinia Venus: -18%

Results for CC(=O)N1c2ccc(S(=O)(=O)NCC3CCC(C(=O)Nc4ccc(C)cn4)CC3)cc2CC1C (centres undefined) ?
Marburg entry inh: inconclusive; Lassa entry inh: inconclusive; HCMV inh: -62*; VACV mCherry inh: -24%; HCV inh: inconclusive; Vaccinia Venus: -16%

How did CCN1C(=O)[C@H]2[C@H]3[C@H](O)[C@H](O)C/C(=N\OCC[C@@H]4C=C[C@H](OC(C)=O)[C@@H](COC(C)=O)O4)[C@@H]3CC[C@H]2C1=O do in these assays?
Marburg entry inh: -15%[14.2 µM]

What do the screens show for `C[C@H](O)[C@@H]1CN2CCc3c([nH]c4ccc(-c5ccc6c(c5)OCO6)cc34)[C@@H]2C[C@@H]1N(C)C(=O)NC1CCCCC1`?
HCMV inh: -86*; VACV mCherry inh: inconclusive; Vaccinia Venus: inconclusive

Results for COc1cccc(Oc2cn[nH]c2-c2ccc(O)cc2O)c1 ?
Marburg entry inh: inconclusive; Lassa entry inh: 7%; HCMV inh: -16; VACV mCherry inh: inconclusive; HCV inh: inconclusive; Vaccinia Venus: -17%

What do the screens show for `Cc1ccc(S(=O)(=O)N(C)c2ccc(C(=O)Nc3cccc(C)n3)cc2)cc1`?
Marburg entry inh: inconclusive; Lassa entry inh: -14%; HCMV inh: -77*; VACV mCherry inh: -17%; HCV inh: inconclusive; Vaccinia Venus: -18%

How did Cc1ccc(S(=O)(=O)N(C(=O)c2ccncc2)c2ccc(OC(=O)c3ccncc3)cc2)cc1 do in these assays?
Marburg entry inh: -33%; Lassa entry inh: -18%; HCMV inh: -68*; VACV mCherry inh: inactive; HCV inh: 4%; Vaccinia Venus: -19%

How did O=c1c2oc3ccccc3c2n(Cc2ccccc2)c(=O)n1Cc1ccc2c(c1)OCO2 do in these assays?
Lassa entry inh: -7%[46.1 µM]; HCMV inh: -33; VACV mCherry inh: inactive; Vaccinia Venus: -11%

How did CCN1CCN(c2sc(S(=O)(=O)CC)nc2S(=O)(=O)c2ccc(C)cc2)CC1 do in these assays?
HCMV inh: -72*; VACV mCherry inh: inconclusive; Vaccinia Venus: -21%
